SMILES strings stand for the structures. Counter-ions that a name gives are not always drawn.
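Note: Hoechst-stained nuclei counted by automated confocal imaging of four fields per well in 384-well plates, with the robust Z-score based on the per-plate DMSO median and robust SD.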

The test system of the experiment is HeLa. The experiment in a line: nuclear count per well, robust Z-score vs DMSO; higher = more cells (less toxicity). The note with it: 10 µM; 6 h.
Take `N=C(N)NC(=O)c1nc(Cl)c(N)nc1N`: the “nuclear count per well” value was 0.294.

As to `CCCC1O[C@@H]2C[C@H]3[C@@H]4CCC5=CC(=O)C=C[C@]5(C)[C@H]4[C@@H](O)C[C@]3(C)[C@]2(C(=O)CO)O1` (stereo not given in full) [Budesonide], the “nuclear count per well” value was determined as 1.67.

With `Cc1ccc(C(=O)c2ccc(CC(=O)O)n2C)cc1` [Tolmetin sodium dihydrate], the “nuclear count per well” value was determined as 0.866.

`Clc1ccc(COC(Cn2ccnc2)c2ccc(Cl)cc2Cl)cc1` (stereo not given) [Econazole Nitrate]: the “nuclear count per well” value amounted to 0.277.

With `CC(C)NCC(O)c1ccc(NS(C)(=O)=O)cc1` (stereo not given), the “nuclear count per well” value was 0.48.

Regarding `COc1cc(NC(C)CCCN)c2ncccc2c1` (stereo not given) [Primaquine bisphosphate], the “nuclear count per well” value was -1.23.

For `Cc1ccc(C(=O)Nc2ccc(S(=O)(=O)O)c3cc(S(=O)(=O)O)cc(S(=O)(=O)O)c23)cc1NC(=O)c1cccc(NC(=O)Nc2cccc(C(=O)Nc3cc(C(=O)Nc4ccc(S(=O)(=O)O)c5cc(S(=O)(=O)O)cc(S(=O)(=O)O)c45)ccc3C)c2)c1` [Suramin sodium salt], the “nuclear count per well” value is -0.987.

`CC(=O)Oc1ccccc1C(=O)O` [Aspirin (Acetylsalicylic Acid)]: the “nuclear count per well” value is 0.231.

For `CC1=C(/C=C/C(C)=C/C=C/C(C)=C\C(=O)O)C(C)(C)CCC1` [Isotretinoin (13-Cis-Retinoic Acid)], the “nuclear count per well” value is -0.689.

Turning to `CN1CCCCC1CCN1c2ccccc2Sc2ccc([S+](C)[O-])cc21` (stereo not given) [Mesoridazine benzenesulfonate], the “nuclear count per well” value was found to be 0.23.

On to `NC(=O)N1c2ccccc2C=Cc2ccccc21` [Carbamazepine], for which the “nuclear count per well” value came out at 0.823.

As to `C[n+]1ccccc1/C=N/O` [Pralidoxime Chloride], the “nuclear count per well” value stood at 0.0425.

Regarding `CCCCCCCC/C=C\CCCCCCCC(=O)OCC(CO)OC(=O)CCCCCCC/C=C\CCCCCCCC` (stereo not given) [1,2-Dioleoyl-glycerol (18:1)], the “nuclear count per well” value is -0.53.

For the compound `C[C@H]1O[C@H](O[C@H]2[C@H](O)[C@@H](O)[C@@H](O[C@H]3[C@H](O)[C@@H](O)C(O)O[C@@H]3CO)O[C@@H]2CO)[C@H](O)[C@@H](O)[C@@H]1N[C@H]1C=C(CO)[C@@H](O)[C@H](O)[C@H]1O` (stereo not given in full) [Acarbose], the “nuclear count per well” value is -0.918.

Consider `CC(=O)O[C@H]1C(=O)[C@@]2(C)[C@H]([C@H](OC(=O)c3ccccc3)[C@]3(O)C[C@H](OC(=O)[C@H](O)[C@@H](NC(=O)c4ccccc4)c4ccccc4)C(C)=C1C3(C)C)[C@]1(OC(C)=O)CO[C@@H]1C[C@@H]2O` [Paclitaxel (Taxol)], for which the “nuclear count per well” value was -4.17.

For `CCCCCCCCCCCCCCCCOCC(CO)OC(C)=O` (stereo not given) [1-Hexadecyl-2-O-acetyl-glycerol], the “nuclear count per well” value came to 0.253.

For the compound `COC1CC2CCC(C)C(O)(O2)C(=O)C(=O)N2CCCCC2C(=O)OC(C(C)CC2CCC(O)C(OC)C2)CC(=O)C(C)C=C(C)C(O)C(OC)C(=O)C(C)CC(C)C=CC=CC=C1C` (stereo not given) [Rapamycin from Streptomyces hygroscopicus], the “nuclear count per well” value is -0.332.

In the case of `Fc1ccc(CNc2ncnc3ccc(F)cc23)cc1` [Spautin-1], the “nuclear count per well” value is 0.362.

For the compound `CC1(C)NC(=O)N(c2ccc([N+](=O)[O-])c(C(F)(F)F)c2)C1=O` [Nilutamide], the “nuclear count per well” value was -0.267.

Consider `CCCCC[C@H](O)/C=C/C1=C(CCCCCCC(=O)O)C(=O)CC1` [Prostaglandin B1], for which the “nuclear count per well” value was found to be 1.38.

In the case of `COc1ccc2c(c1)c(CC(=O)O)c(C)n2C(=O)c1ccc(Cl)cc1` [Indomethacin], the “nuclear count per well” value came out at 0.64.

Regarding `CCC(=O)O[C@]1(C(=O)CCl)[C@@H](C)C[C@H]2[C@@H]3CCC4=CC(=O)C=C[C@]4(C)[C@@]3(F)[C@@H](O)C[C@@]21C` [Clobetasol Propionate], the “nuclear count per well” value is -0.141.

On to `CC(C)C[C@@H](/C=C/S(C)(=O)=O)NC(=O)[C@H](CC(C)C)NC(=O)[C@H](CC(C)C)NC(=O)OCc1ccccc1`, for which the “nuclear count per well” value is -0.193.

Turning to `O=C(O)C(=O)O.[NH-][C@@H]1CCCC[C@H]1[NH-].[Pt+2]` [Oxaliplatin], the “nuclear count per well” value is -0.151.

With `CCN(CC)CCOC(=O)C1(C2CCCCC2)CCCCC1`, the “nuclear count per well” value stood at 0.0346.

Consider `CCN(CC)CCNC(=O)c1ccc(N)cc1` [Procainamide], for which the “nuclear count per well” value was -0.0146.

With `N#Cc1cc2c(OCC(O)CN3CCN(C(c4ccccc4)c4ccccc4)CC3)cccc2[nH]1` (stereo not given), the “nuclear count per well” value was found to be 0.46.

For `Oc1cc(O)cc(/C=C/c2ccc(O)c(O)c2)c1` [Piceatannol], the “nuclear count per well” value was -0.0133.

As for `CC(=O)Oc1cc2c(s1)CCN(C(C(=O)C1CC1)c1ccccc1F)C2` (stereo not given) [Prasugrel], the “nuclear count per well” value is -0.0809.

Take `CC[C@H](CO)Nc1nc(NCc2ccccc2)c2ncn(C(C)C)c2n1` [Roscovitine]: the “nuclear count per well” value was -0.656.

The values are drawn from the supplement of paper PMC9844399.
